Assay outcomes (PubChem BioAssay)
ADAM17 inh = ADAM17 inhibition, QFRET primary screen; P78536; recombinant ADAM17, EDANS/DABCYL FRET peptide cleavage; inhibition, % at 6.95 µM; 370,000 tested, 0.83% active;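 active means inhibition above the mean of compounds lying between control limits plus 3 SD, set per campaign, cut at about 8.5% in these data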;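 further: 0% = DMSO-only wells as the low control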
NPR1 activator = GC-A (human) enzyme activation | AID 1671463 | P16066 | 370,000 tested, 0.14% active | HEK293 GC-A cells, cGMP TR-FRET, EC30 ANP; 0% at EC30 ANP, 100% saturating ANP | activation, % at 10 µM; in the data active means activation above about 40%
ADAM10 inh = inhibits human ADAM10; recombinant ADAM10, EDANS/DABCYL FRET peptide cleavage, 3 h; inhibition, % at 7 µM; 370,000 tested, 0.62% active; AID 720582;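 active means inhibition above a per-campaign cutoff equal to the mean of compounds falling between control-based bounds plus 3 SD, cut at about 20% in these data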;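 further: 0% = DMSO wells while the 100% control is not disclosed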
GC-B act = GC-B (human) receptor activation | 370,000 tested, 0.11% active | P20594 | HEK293-GC-B cells, CNP EC30, cGMP TR-FRET; 0% at EC30 CNP, 100% saturating CNP | activation, % at 10 µM;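 active means activation at 10 µM reaching about 35% in either raw or pattern-adjusted values, limit read from the data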
Starred values were filed as active, the others as inactive; i = inactive. Compounds with a hit are over-represented: about 1.3% of the library has one in this group of screens.

SMILES	ADAM17 inh	NPR1 activator	ADAM10 inh	GC-B act
Cc1cc2occ(CC(=O)NCc3cccs3)c2cc1C(C)C	-2	-2	15	-10
Nc1nc2c(ncn2[C@@H]2O[C@H](CNCc3ccc4ncccc4c3)[C@@H](O)[C@H]2O)c(=O)[nH]1	0	12	-3	13
CCOCCOC(=O)COc1ccc2c(-c3ccccc3)cc(=O)oc2c1	-1	52*	-11	7
COc1ccc(NC(=O)CCC(=O)NCCO)cc1	0	1	0	2
CCC1CCCCN1S(=O)(=O)c1ccc(NC(=O)c2nc(S(C)(=O)=O)ncc2Cl)cc1 (centres undefined)	-4	42*	-8	20
Oc1ccc(-c2[nH]ncc2-c2ccc(Cl)cc2)c(O)c1	7	49*	3	-3
CCN1C(=S)N[C@@H](c2cccs2)C(C(=O)OC)=C1C	-2	29	1	35*
CCOC(=O)Cn1ccc(NC(=O)c2ccc(F)cc2)n1	1	50*	-2	-10
CCCc1nc(C)c2c(=O)[nH]c(-c3cc(S(=O)(=O)N4CCN(CC)CC4)ccc3OCC)nn12	0	53*	-5	65*
COc1ccc(COc2cc(-c3cccc(OC)c3)nc3ccc(NC(C)=O)cc23)cc1	i	54*	i	68*
C=CCn1c(SCc2ccc(C(=O)Nc3nccs3)cc2)nnc1-c1ccc(C)c(Cl)c1	8.8*	-4	8	-1
CC(C)c1ccc(C2NC(=S)NC3=C2C(=O)CCC3)cc1 (centres undefined)	-3	50*	-4	1
O=C(Cn1nnc(-c2ccc(F)cc2)n1)OCC(=O)c1ccccc1	-4	49*	-7	-3
Cc1[nH]c2ccccc2c1C(=O)c1cc(Cc2ccccc2)sc1N	5	48*	1	3
COc1ccc(-c2csc(C(O)(c3ccccc3)C(F)(F)F)n2)cc1 (centres undefined)	8	4	19	4
COc1ccc(C(CNc2ccc(C(F)(F)F)cn2)N(C)C)cc1OC (centres undefined)	-5	-3	-3	0
CC(C)C[C@@H](CN)NC(=O)c1nc[nH]c1C(=O)N[C@@H](CC(C)C)C(=O)CNC[C@H](C)NC(=O)c1nc[nH]c1C(=O)N[C@@H](C)C(=O)O	1	4	-15	-7
CN(C)CCC(=O)c1ccc(Cl)cc1	-4	62*	-1	-3
O=C(Nc1cc(=O)[nH]c(=O)[nH]1)c1cc(Cl)ccc1Cl	-2	-1	-2	4
COc1cccc(-c2cc(C(=O)Nc3ccc(N(C)C(C)=O)cc3)c3cc(Br)ccc3n2)c1	8	23	20*	8
COC(=O)c1cc(S(=O)(=O)N2CCN(C(C)=O)CC2)cn1C	0	2	2	6
O=C1C=C(c2ccc3[nH]ccc3c2)C[C@@H](c2ccc(F)cc2)C1	3	3	16	36*
CN(CCC(=O)c1ccccc1)CCC(=O)c1ccccc1	2	63*	-1	3
NC(=O)c1cccc(-c2coc3c(C(=O)NC4CCCCC4)cccc23)c1	-2	30	0	35*
CC(=O)C(C(C)=O)c1c(Cl)c(O)c(O)c2c(C(=O)c3ccccc3)coc12	15*	2	32*	9
SMILES	ADAM17 inh	NPR1 activator	ADAM10 inh	GC-B act
CC(C)(C)OC(=O)N1CC=C2C(C#N)=C(N)C(C#N)(C#N)[C@H](c3cccnc3)[C@H]2C1	-84	48*	-241	-1
N#Cc1c(SCc2ccccc2)nc(N2CCOCC2)c2c1CCCC2	3	35	5	37*
CCn1c(Cc2ccccc2)nnc1SC(C)C(=O)NC1CC1 (centres undefined)	-5	2	-11	4
COc1cc(C=NNC(=O)Cn2nc(C)cc2C)ccc1OC(=O)C1CC1	-2	1	-11	1
O=C1OCCC1Sc1nnc(-c2ccc(Cl)cc2Cl)o1 (centres undefined)	-4	70*	3	2
CCN1C(=O)c2cccc3c(NC(=O)c4ccc(S(=O)(=O)N(C)C)cc4)ccc1c23	1	29	9	42*
CCC(COC)Oc1cc(NCc2ccccc2)c2ncn(C(C)C)c2c1 (centres undefined)	-5	28	-8	57*
C=CCNC(=O)/C(C#N)=C/c1c(C)nn(-c2ccc(Cl)cc2)c1Cl	-1	46*	3	4
COc1ccc(S(=O)(=O)N(C)C[C@@H]2OCCCC[C@@H](C)Oc3ccc(NC(=O)NC(C)C)cc3C(=O)N([C@H](C)CO)C[C@@H]2C)cc1	-1	2	4	1
